Test results published in PubChem BioAssay AID1159580 (chemical genetic matrix, 2015).
Where “and” joins values, the source holds several entries; their conditions need not be identical. Equal values may be shown once. The campaign covered roughly 5,500 compounds. About 2,000 (36%) were called active. About 18% were inconclusive and are not listed. Cut-off read from the data, not from the text of the source: active = normalized growth mostly below about 0.91 (no sharp cut-off); inconclusive = no clear call, values can overlap the other calls; inactive = mostly above about 0.92. The list shows a part of the results.

Assay: chemical genetic growth profiling, strain panel (AID 1159580);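 note: tested at 20 µM; growth read once vehicle control cultures reached saturation at 30 °C; 1 = growth at the plate median or of vehicle wells; lower values mean less growth of the strain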
Details: S. cerevisiae deletion strains, growth OD

Measured: normalized growth

COC1(C)CCC2OC2(C)CCC2C1CC2(C)C (centres undefined)
inactive: locus YAL013W, strain DEP1, stronger effect = lower value 1 | locus YAL021C, strain ccr4, stronger effect = lower value 1 | locus YAL026C, strain drs2, stronger effect = lower value 1.03 | locus YAL030W, strain snc1, stronger effect = lower value 1.01 | locus YBL061C, strain skt5, stronger effect = lower value 1.01 | locus YBR009C, strain hhf1, stronger effect = lower value 0.991 | locus YBR021W, strain FUR4, stronger effect = lower value 1.02 | locus YBR023C, strain chs3, stronger effect = lower value 1 | locus YBR171W, strain sec66, stronger effect = lower value 1.02 | locus YBR229C, strain ROT2, stronger effect = lower value 1.01 | locus YBR231C, strain swc5, stronger effect = lower value 1.02 | locus YBR279W, strain paf1, stronger effect = lower value 0.998 | locus YCL011C, strain gbp2, stronger effect = lower value 1.01 | locus YCL016C, strain dcc1, stronger effect = lower value 1 | locus YCL029C, strain bik1, stronger effect = lower value 0.998 | locus YCL061C, strain MRC1, stronger effect = lower value 1 | locus YCL069W, strain vba3, stronger effect = lower value 1.02 | locus YCR088W, strain abp1, stronger effect = lower value 1.01 | locus YDL005C, strain med2, stronger effect = lower value 1.01 | locus YDL035C, strain GPR1, stronger effect = lower value 1.01 | locus YDL040C, strain nat1, stronger effect = lower value 1.01 | locus YDL074C, strain BRE1, stronger effect = lower value 1.01 | locus YDL101C, strain DUN1, stronger effect = lower value 1.02 | locus YDL134C, strain PPH21, stronger effect = lower value 1.04 | locus YDL185W, strain tfp1, stronger effect = lower value 1.01 | locus YDL192W, strain arf1, stronger effect = lower value 0.99 | locus YDR001C, strain nth1, stronger effect = lower value 1.01 | locus YDR069C, strain doa4, stronger effect = lower value 1.01 | locus YDR101C, strain arx1, stronger effect = lower value 0.993 | locus YDR137W, strain rgp1, stronger effect = lower value 1 | locus YDR150W, strain NUM1, stronger effect = lower value 0.98 | locus YDR159W, strain sac3, stronger effect = lower value 0.997 | locus YDR162C, strain NBP2, stronger effect = lower value 0.995 | locus YDR195W, strain ref2 1.02 | locus YDR297W, strain sur2, stronger effect = lower value 0.997 | locus YDR318W, strain mcm21, stronger effect = lower value 1.01 | locus YDR334W, strain swr1, stronger effect = lower value 1.02 | locus YDR335W, strain msn5, stronger effect = lower value 1.02 | locus YDR388W, stronger effect = lower value 1.01 | locus YDR392W, strain spt3, stronger effect = lower value 0.818 | locus YDR502C, strain sam2, stronger effect = lower value 1.04 | locus YEL003W, strain gim4, stronger effect = lower value 1.01 | locus YEL037C, strain rad23, stronger effect = lower value 1.01 | locus YEL061C, strain CIN8 (second series), stronger effect = lower value 1.02 | locus YER015W, strain faa2, stronger effect = lower value 1 | locus YER016W, strain bim1, stronger effect = lower value 1.01 | locus YER110C, stronger effect = lower value 1.02 | locus YER111C, strain swi4, stronger effect = lower value 1 | locus YER155C, strain BEM2 (second series), stronger effect = lower value 0.995 | locus YER155C, strain BEM2, stronger effect = lower value 0.996 | locus YER167W, strain BCK2, stronger effect = lower value 0.997 | locus YFR010W, strain ubp6, stronger effect = lower value 1.03 | locus YGL078C, strain dbp3, stronger effect = lower value 1.05 | locus YGL086W, strain mad1, stronger effect = lower value 1 | locus YGL167C, strain pmr1, stronger effect = lower value 1.01 | locus YGL173C, strain kem1, stronger effect = lower value 1.01 | locus YGL227W, strain vid30, stronger effect = lower value 1.01 | locus YGL240W, strain doc1, stronger effect = lower value 1 | locus YGL248W, strain PDE1, stronger effect = lower value 1.05 | locus YGL253W, strain hxk2, stronger effect = lower value 1.01 | locus YGR078C, strain PAC10, stronger effect = lower value 1.05 | locus YGR135W, strain pre9, stronger effect = lower value 1.06 | locus YGR252W, strain gcn5, stronger effect = lower value 1.03 | locus YHR013C, strain ard1, stronger effect = lower value 1.03 | locus YHR027C, strain rpn1, stronger effect = lower value 1.02 | locus YHR030C, strain SLT2, stronger effect = lower value 1.01 | locus YHR079C, strain IRE1 (second series), stronger effect = lower value 1 | locus YHR079C, strain IRE1, stronger effect = lower value 1.04 | locus YHR094C, strain hxt1, stronger effect = lower value 1.01 | locus YHR129C, strain ARP1, stronger effect = lower value 1.01 | locus YHR142W, strain chs7, stronger effect = lower value 1.03 | locus YHR200W, strain rpn10, stronger effect = lower value 1.02 | locus YIL066C, strain RNR3, stronger effect = lower value 1 | locus YIL073C, strain SPO22, stronger effect = lower value 1.06 | locus YIL125W, strain kgd1, stronger effect = lower value 0.981 | locus YIR030C, strain dcg1, stronger effect = lower value 0.999 | locus YJL092W, strain hpr5, stronger effect = lower value 1.01 | locus YJL095W, strain BCK1 (second series), stronger effect = lower value 1.01 | locus YJL095W, strain BCK1, stronger effect = lower value 1.11 and 1.04 | locus YJL115W, strain asf1, stronger effect = lower value 1.01 | locus YJL129C, strain trk1, stronger effect = lower value 1.01 | locus YJL134W, strain LCB3, stronger effect = lower value 1.01 | locus YJL154C, strain vps35, stronger effect = lower value 1.02 | locus YJL164C, strain tpk1, stronger effect = lower value 1.01 | locus YJL166W, strain qcr8, stronger effect = lower value 1.02 | locus YJL168C, strain set2, stronger effect = lower value 0.988 | locus YJL187C, strain SWE1 (second series), stronger effect = lower value 1.05 | locus YJL187C, strain SWE1, stronger effect = lower value 1 | locus YJR043C, strain POL32, stronger effect = lower value 0.99 | locus YJR066W, strain TOR1, stronger effect = lower value 0.962 | locus YKL009W, strain mrt4, stronger effect = lower value 1.04 | locus YKL068W, stronger effect = lower value 1 | locus YKL085W, strain MDH1 (second series), stronger effect = lower value 1 | locus YKL085W, strain MDH1, stronger effect = lower value 1 | locus YKL160W, strain elf1, stronger effect = lower value 1 | locus YKL190W, strain CNB1, stronger effect = lower value 1 | locus YKR001C, strain vps1, stronger effect = lower value 1.02 | locus YKR026C, strain gcn3, stronger effect = lower value 1.01 | locus YKR091W, strain srl3, stronger effect = lower value 1.01 | locus YLL001W, strain dnm1, stronger effect = lower value 0.989 | locus YLL026W, stronger effect = lower value 0.991 | locus YLL041C, strain sdh2, stronger effect = lower value 1.02 | locus YLR027C, strain aat2, stronger effect = lower value 0.993 | locus YLR039C, strain RIC1, stronger effect = lower value 1.06 | locus YLR058C, strain SHM2, stronger effect = lower value 1.03 | locus YLR102C, strain apc9, stronger effect = lower value 0.997 | locus YLR113W, strain HOG1, stronger effect = lower value 1.03 | locus YLR221C, strain rsa3, stronger effect = lower value 1.01 | locus YLR258W, strain gsy2, stronger effect = lower value 1.01 | locus YLR262C, strain YPT6 (second series), stronger effect = lower value 0.979 | locus YLR262C, strain YPT6, stronger effect = lower value 1.07 | locus YLR268W, strain sec22, stronger effect = lower value 0.983 | locus YLR320W, strain mms22, stronger effect = lower value 1 | locus YLR342W, strain FKS1, stronger effect = lower value 1 | locus YLR357W, strain rsc2, stronger effect = lower value 1.02 | locus YLR370C, strain arc18, stronger effect = lower value 1 | locus YLR371W, strain rom2, stronger effect = lower value 1.01 | locus YLR384C, strain iki3, stronger effect = lower value 1 | locus YLR418C, strain cdc73, stronger effect = lower value 1.04 | locus YML016C, strain PPZ1, stronger effect = lower value 1.02 | locus YML032C, strain rad52, stronger effect = lower value 1 | locus YML120C, strain ndi1, stronger effect = lower value 1.01 | locus YML124C, strain tub3, stronger effect = lower value 1 | locus YMR058W, strain fet3, stronger effect = lower value 1.01 | locus YMR078C, strain ctf18, stronger effect = lower value 1.01 | locus YMR125W, strain sto1, stronger effect = lower value 0.997 | locus YMR129W, stronger effect = lower value 1.01 | locus YMR205C, strain PFK2, stronger effect = lower value 0.981 | locus YMR223W, strain ubp8, stronger effect = lower value 1.01 | locus YMR231W, strain pep5, stronger effect = lower value 1 | locus YMR307W, strain GAS1, stronger effect = lower value 1.02 | locus YNL067W, strain RPL9B, stronger effect = lower value 1.04 | locus YNL071W, strain lat1, stronger effect = lower value 1.01 | locus YNL153C, strain GIM3, stronger effect = lower value 1.04 | locus YNL183C, strain NPR1, stronger effect = lower value 0.972 | locus YNL209W, strain ssb2, stronger effect = lower value 1.01 | locus YNL233W, strain BNI4, stronger effect = lower value 1.06 | locus YNL248C, strain rpa49, stronger effect = lower value 1.02 | locus YNL250W, strain rad50, stronger effect = lower value 1.03 | locus YNL271C, strain bni1, stronger effect = lower value 1.01 | locus YNL298W, strain CLA4, stronger effect = lower value 1.02 | locus YNL307C, strain MCK1, stronger effect = lower value 1.01 | locus YNL322C, strain KRE1 (second series), stronger effect = lower value 1.01 | locus YNR049C, strain mso1, stronger effect = lower value 1.01 | locus YNR052C, strain pop2, stronger effect = lower value 1.03 | locus YOL012C, strain htz1 1.84 | locus YOL147C, strain pex11, stronger effect = lower value 1.01 | locus YOR001W, strain rrp6, stronger effect = lower value 1.02 | locus YOR061W, strain CKA2, stronger effect = lower value 1.01 | locus YOR069W, strain VPS5, stronger effect = lower value 1.01 | locus YOR070C, strain gyp1, stronger effect = lower value 1.02 | locus YOR080W, strain dia2, stronger effect = lower value 1 | locus YOR083W, strain WHI5, stronger effect = lower value 0.996 | locus YOR106W, strain vam3, stronger effect = lower value 1.01 | locus YOR136W, strain idh2, stronger effect = lower value 1.01 | locus YOR144C, strain elg1, stronger effect = lower value 0.994 | locus YOR184W, strain ser1, stronger effect = lower value 0.976 | locus YOR231W, strain MKK1, stronger effect = lower value 1.07 | locus YOR265W, strain rbl2, stronger effect = lower value 1.02 | locus YOR270C, strain vph1, stronger effect = lower value 1.15 | locus YOR290C, strain snf2, stronger effect = lower value 1.02 | locus YOR316C, strain cot1, stronger effect = lower value 1.01 | locus YPL051W, strain arl3, stronger effect = lower value 0.976 | locus YPL055C, strain LGE1, stronger effect = lower value 1 | locus YPL078C, strain atp4, stronger effect = lower value 1.01 | locus YPL106C, strain sse1, stronger effect = lower value 1.01 | locus YPL240C, strain hsp82, stronger effect = lower value 1.01 | locus YPL241C, strain CIN2, stronger effect = lower value 0.993 | locus YPL256C, strain CLN2, stronger effect = lower value 1.03 | locus YPR119W, strain clb2, stronger effect = lower value 1 | locus YPR141C, strain kar3, stronger effect = lower value 1.02 | locus YPR163C, strain tif3, stronger effect = lower value 1 | locus YPR167C, strain met16, stronger effect = lower value 1.01 | strain wtn01, stronger effect = lower value 0.986
